These results are taken from PubChem BioAssay (NCI).

Common to all, as to assay: NCI-60 one-dose screen, 48 h (100 = growth as untreated, 0 = no growth, -100 = all killed)
One assay relates to NCI-H23 lung. Particulars: 10 µM unless noted.
The next assay concerns NCI-H226 lung. The settings on record: 10 µM unless noted.
The test system of another assay is NCI-H322M lung. Particulars: 10 µM unless noted.
Another assay concerns NCI-H460 lung. Particulars: 10 µM unless noted.
Another assay concerns HOP-92 NSCLC. The settings on record: 10 µM.
The next assay concerns NCI-H522 lung. Particulars: 10 µM.
The subject of another assay is A549/ATCC NSCLC. The settings on record: 10 µM unless noted.
The next assay deals with 786-0 renal. Particulars: 10 µM unless noted.
A further assay relates to COLO 205 colon. Particulars: 10 µM unless noted.

Compounds without any hit were thinned out: in the full panel of roughly 83,000, 20% have a hit.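 Activity criterion: percent growth below 10, measured after cells in 96-well plates were exposed to a single compound concentration for 48 hours.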 Unmarked numbers belong to inactive results. Activity calls are given as the source filed them.

`CC(=O)NNC(=O)c1sc(NC(C)=O)nc1C`: the growth in the assay on NCI-H23 lung was 98.2%; with NCI-H226 lung, 93.1%; in the assay on NCI-H322M lung it was 121%; with NCI-H460 lung, 108%; in the assay with HOP-92 NSCLC, 57.4%; in the assay on NCI-H522 lung, 139%. The growth in the assay with A549/ATCC NSCLC was 104%; in the assay with 786-0 renal, 122%; in the assay on COLO 205 colon it was 108%.
As for `CCCCCCCCc1ccc(OCCOCC[N+](C)(C)CC)cc1` (tested in a mixture with another compound), the growth in the assay on NCI-H23 lung is 26.8%; in the assay on NCI-H226 lung it was 56.5%; with NCI-H322M lung, 94%; with NCI-H460 lung, 39.9%; with HOP-92 NSCLC it was 6.23% (active); in the assay with NCI-H522 lung, 3.68% (active). Besides, the growth in the assay on A549/ATCC NSCLC was 69.5%; with 786-0 renal, 87.8%; in the assay on COLO 205 colon it was -42.1% (active).
With `COc1ccc2nc3cc(Cl)ccc3c(NCCCNC(C)=O)c2c1`, the growth is 37% with NCI-H23 lung; 34.1% in the assay with NCI-H226 lung; 34.4% in the assay with NCI-H322M lung; 7.26% (active) with NCI-H460 lung; 50.4% with HOP-92 NSCLC; 52.5% with NCI-H522 lung. The results for the growth in the assay on A549/ATCC NSCLC, in the assay on 786-0 renal and in the assay on COLO 205 colon were 23.9%, 48.9% and 23.7%, respectively.
Take `COc1ccc2c(c1)/C(=C/c1c(-c3cc(OC)c(OC)c(OC)c3)nc3sccn13)C(=O)N2`: the growth in the assay on NCI-H23 lung was 99.1%; in the assay on NCI-H226 lung it was 97%; in the assay on NCI-H322M lung, 92.3%; in the assay on NCI-H460 lung it was 108%; in the assay with HOP-92 NSCLC, 31.7%; in the assay on NCI-H522 lung, 86.5%. Besides, the growth was 110% with A549/ATCC NSCLC, 95.7% with 786-0 renal and 107% in the assay on COLO 205 colon.
With `COc1ccc(Cn2cc3c(c2-c2ccccc2)CCc2cnoc2-3)cc1OC`, the growth in the assay on NCI-H23 lung is 26.3%; with NCI-H226 lung it was 57.3%; with NCI-H322M lung it was 44.8%; in the assay on NCI-H460 lung it was 7.98% (active); in the assay on HOP-92 NSCLC it was 61.1%; in the assay on NCI-H522 lung, 35.1%. Besides, the growth in the assay on A549/ATCC NSCLC is 41.3%; in the assay with 786-0 renal, 39.7%; in the assay with COLO 205 colon, 8.16% (active).
As to `Brc1ccc(-c2nc3ccccc3s2)cc1`, the growth with NCI-H23 lung is 92.4%; with NCI-H226 lung, 75.8%; with NCI-H322M lung it was 92.7%; in the assay on NCI-H460 lung it was 97.1%; in the assay on HOP-92 NSCLC it was 97.7%; with NCI-H522 lung, 93.8%. Moreover, the growth in the assay with A549/ATCC NSCLC, in the assay on 786-0 renal and with COLO 205 colon was 106% in each case.
With `CC(C)(C)C(=O)CCCCCCCC/C=C/CCCC(O)c1ccco1` (stereo not given), the growth with NCI-H23 lung is 102%; with NCI-H226 lung, 112%; in the assay with NCI-H322M lung, 95.5%; in the assay on NCI-H460 lung, 112%; in the assay on HOP-92 NSCLC, 79.1%; with NCI-H522 lung, 120%. Moreover, the growth was 108% in the assay on A549/ATCC NSCLC, 94.5% in the assay on 786-0 renal and 124% in the assay with COLO 205 colon.
Turning to `COC1=C(OC)C(=O)c2ccccc2C1=O`, the growth is 81.5% in the assay with NCI-H23 lung; 102% in the assay with NCI-H226 lung; 107% with NCI-H322M lung; 97.4% in the assay with NCI-H460 lung; 95% in the assay with HOP-92 NSCLC; 94.8% in the assay on NCI-H522 lung. Also, the growth was 96.9% in the assay with A549/ATCC NSCLC, 120% with 786-0 renal and 100% with COLO 205 colon.
Take `CCCCCCCCCCCCc1ccc([N+](CC)(CC)CC)cc1`: the growth with NCI-H23 lung was 17.6%; in the assay on NCI-H226 lung it was 59.3%; in the assay with NCI-H322M lung, 88.5%; in the assay with NCI-H460 lung, 44%; with HOP-92 NSCLC, 40.9%; in the assay with NCI-H522 lung, 33.8%. Also, the growth in the assay on A549/ATCC NSCLC is 61.1%; in the assay on 786-0 renal it was 65.6%; with COLO 205 colon it was 20.3%.
As for `CCCCCCCCCCCCCCCC[n+]1cccc(C#N)c1`, the growth is 76.8% in the assay on NCI-H23 lung; 80.2% with NCI-H226 lung; 82.8% in the assay with NCI-H322M lung; 71.6% in the assay on NCI-H460 lung; 48.7% in the assay with HOP-92 NSCLC; 54.7% in the assay with NCI-H522 lung. In addition, the growth with A549/ATCC NSCLC was 87.7%; with 786-0 renal it was 70.3%; in the assay with COLO 205 colon, 31.9%.
Consider `CC(=O)c1nn(-c2ccc(C)cc2)cc1C(=O)c1cc2c(ccc3ccccc32)oc1=O`, for which the growth is 91.2% in the assay on NCI-H23 lung; 90.1% with NCI-H226 lung; 91.5% in the assay with NCI-H322M lung; 100% with NCI-H460 lung; 77.6% with HOP-92 NSCLC; 81.5% in the assay on NCI-H522 lung. Besides, the values for the growth with A549/ATCC NSCLC, in the assay on 786-0 renal and with COLO 205 colon were 96.8%, 93.4% and 107%, respectively.
With `O=C(N/N=C\c1ccc(Cl)cc1)C(=O)N/N=C\c1ccc(Cl)cc1`, the growth in the assay with NCI-H23 lung is 102%; in the assay with NCI-H226 lung, 110%; in the assay with NCI-H322M lung it was 92.9%; in the assay on NCI-H460 lung, 103%; in the assay on HOP-92 NSCLC, 92.3%; in the assay with NCI-H522 lung it was 101%. Also, the results for the growth with A549/ATCC NSCLC, with 786-0 renal and in the assay on COLO 205 colon were 102%, 91.2% and 97%, respectively.
As to `CCCCCCCCc1ccc(CCC(N)(CO)CO)cc1`, the growth was 68.9% in the assay with NCI-H23 lung; 94.3% in the assay on NCI-H226 lung; 3.56% (active) with NCI-H322M lung; 0.54% (active) with NCI-H460 lung; -5.83% (active) in the assay on HOP-92 NSCLC; -51.7% (active) in the assay with NCI-H522 lung. Also, the growth in the assay with A549/ATCC NSCLC is 0.665% (active); in the assay on 786-0 renal, -44.2% (active); in the assay with COLO 205 colon, -87.5% (active).
Consider `CCCCCCCCCCCCCCCCCC1=NCCN1CCNC(C)=O`, for which the growth in the assay on NCI-H23 lung was 93%; with NCI-H226 lung, 100%; in the assay on NCI-H322M lung it was 90.6%; in the assay with NCI-H460 lung it was 50.5%; in the assay on HOP-92 NSCLC, 62.1%; in the assay with NCI-H522 lung, 98.8%. Moreover, the growth is 79.3% with A549/ATCC NSCLC, 92.3% in the assay with 786-0 renal and 92.6% in the assay with COLO 205 colon.
For the compound `CCCC(=O)NNc1[nH]c(-c2cc(OC)c(OC)c(OC)c2)cc1C(=O)OCC`, the growth with NCI-H23 lung is 107%; in the assay with NCI-H226 lung, 103%; in the assay on NCI-H322M lung, 145%; with NCI-H460 lung it was 123%; with HOP-92 NSCLC, 84.8%; in the assay with NCI-H522 lung, 105%. The growth with A549/ATCC NSCLC is 115%; in the assay on 786-0 renal, 92.5%; with COLO 205 colon it was 34.3%.
